The list is not random: actives were taken first. Their share in the collection is about 4.1%.
CHT block: inhibitors of human choline transporter CHT; hit rate 0.86% among 310,000; B-score at 10 µM; AID 488975, 2010; High affinity choline transporter 1 (Homo sapiens), Q9GZV3; CHT-expressing cells, membrane potential dye, choline response; active compounds read low;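 active means B-score over 3 SD under the library average, and starting fluorescence ratio not unusually high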;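 further: choline stimulus applied at its EC90 after an EC20 pre-addition; B-score computed on integrated fluorescence ratio after choline addition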
Target sequence (Q9GZV3 whole entry, looked up): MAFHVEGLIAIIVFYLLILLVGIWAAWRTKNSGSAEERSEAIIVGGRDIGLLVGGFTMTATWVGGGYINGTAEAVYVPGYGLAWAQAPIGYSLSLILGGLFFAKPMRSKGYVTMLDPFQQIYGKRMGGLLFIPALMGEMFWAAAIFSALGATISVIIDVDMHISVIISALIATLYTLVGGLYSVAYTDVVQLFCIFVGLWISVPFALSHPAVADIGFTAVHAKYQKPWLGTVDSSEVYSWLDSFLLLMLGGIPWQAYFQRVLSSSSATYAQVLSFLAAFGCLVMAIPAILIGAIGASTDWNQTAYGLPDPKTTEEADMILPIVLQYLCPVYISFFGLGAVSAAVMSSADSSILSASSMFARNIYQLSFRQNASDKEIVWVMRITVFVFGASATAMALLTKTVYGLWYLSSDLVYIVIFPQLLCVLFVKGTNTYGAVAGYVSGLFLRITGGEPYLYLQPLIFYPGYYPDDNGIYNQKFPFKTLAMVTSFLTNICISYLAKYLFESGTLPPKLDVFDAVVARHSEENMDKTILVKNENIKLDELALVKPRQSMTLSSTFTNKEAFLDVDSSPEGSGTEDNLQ
MEKK2wt PB1 HTS: modulators of MEK5 binding to wildtype MEKK2, primary screen, biochemical, multiplex bead flow cytometry, Alexa488-MEK5. Mitogen-activated protein kinase kinase kinase 2 (Homo sapiens), Q9Y2U5. Alexa488-MEK5 binding to MEKK2 WT; actives lie on both sides. binding response (% of control), % at 10 µM. hit rate 1.1% among 290,000. AID 1531, 2009; in the data active means binding response below about 67% or above about 130%
CHT allo act: CHT positive allosteric modulators, primary screen, cell-based, membrane potential dye, choline EC20. High affinity choline transporter 1 (Homo sapiens), Q9GZV3. CHT-expressing cells; active compounds read high; LV-AA mutant CHT in HEK293 cells. B-score at 10 µM. hit rate 0.49% among 310,000. AID 488977, 2010;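 active means initial fluorescence not abnormally high and integrated response B-score, plate-corrected, over 3 SD above library mean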
SUMO Mot1 rescue: yeast Mot1-301 growth rescue at high temperature, primary screen, SUMOylation pathway inhibitor project, S. cerevisiae, ATP luminescence, 38.5C | S. cerevisiae Mot1-301 growth rescue; percent above DMSO median, 100 means doubled | growth rescue, % at 18.8 µM | hit rate 1% among 320,000;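 active means every valid replicate shows activation above 250% relative to neutral control wells; inactive means the rest, any valid replicate at or below 250%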
MEKK2 mut-MEK5: MEK5 binding signal on mutant MEKK2 PB1, primary screen, biochemical, multiplex bead flow cytometry, Alexa488-MEK5. percent response, % at 10 µM. hit rate 0.35% among 290,000. Alexa488-MEK5 binding to MEKK2 mutant. AID 1530, 2009; in the data active means percent response above about 24%, passing the limit was not always enough
MEKK3 PB1 HTS: modulators of MEKK3-MEK5 PB1 binding, primary screen, biochemical, wildtype MEKK3, multiplex bead flow cytometry, Alexa488-MEK5; Mitogen-activated protein kinase kinase kinase 3 (Homo sapiens), Q99759; bead-based flow cytometry, Alexa488-MEK5 binding to MEKK3; actives lie on both sides; 0 = blocked by unlabeled MEK5, 100 = vehicle; binding response (% of control), % at 10 µM; hit rate 1.4% among 290,000; AID 1529, 2009;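 active means binding response more than 3 SD above or below the average of its plate-row segment, actives on both sides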;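 further: Alexa488 bead fluorescence after subtracting the streptavidin-only scavenger bead signal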
MEKK2wt confirm: modulators of MEK5 binding to wildtype MEKK2, confirmation, biochemical, single concentration, multiplex bead flow cytometry | shares compounds with MEKK3 PB1 HTS | Alexa488-MEK5 binding to MEKK2 WT; actives lie on both sides | binding response (% of control), % at 10 µM | hit rate 2.4% among 5,900; in the data active means binding response below about 16% or above about 210%; inactive means in between
MEKK2mut-MEK5: mutant MEKK2 PB1-MEK5 binding signal retest – biochemical, single concentration, multiplex bead flow cytometry, confirmation; hit rate 2% among 5,900; percent response, % at 10 µM; Alexa488-MEK5 binding to MEKK2 mutant; shares compounds with MEKK3 PB1 HTS; in the data active means percent response mostly above about 71%, no sharp cut-off; inactive means mostly below about 38%;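 further: higher means compound restores mutant binding toward wildtype level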
MEKK3-MEK5 inh: MEKK3 wild-type PB1 binding to MEK5, inhibitors, confirmation, biochemical, bead multiplex flow cytometry, single concentration, wildtype; AID 1894, 2009; shares compounds with MEKK3 PB1 HTS; Alexa488-MEK5 binding to MEKK3; active compounds read low; hit rate 1.8% among 5,900; binding response (% of control), % at 10 µM;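 active means binding response below 72% of control, or above a set upper limit, though filed actives all read lower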;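 further: lower values mean stronger disruption of MEK5 binding to MEKK3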
Numbers stand for hits; [ ] = dose if it differs, or a comment.

What do the screens show for `COC(=O)c1c(NC(=O)CN(c2ccccc2)S(C)(=O)=O)sc2c1CCCC2`?
CHT block: inactive; MEKK2wt PB1 HTS: inactive; CHT allo act: inactive; SUMO Mot1 rescue: inactive; MEKK2 mut-MEK5: inactive; MEKK3 PB1 HTS: 161; MEKK2wt confirm: inactive; MEKK2mut-MEK5: inactive; MEKK3-MEK5 inh: inactive

How did CC(CNS(=O)(=O)c1ccc(Cl)cc1)n1cncn1 (centres undefined) do in these assays?
CHT block: inactive; MEKK2wt PB1 HTS: inactive; CHT allo act: inactive; SUMO Mot1 rescue: inactive; MEKK2 mut-MEK5: inactive; MEKK3 PB1 HTS: inactive

What do the screens show for `CCN(CC)c1ccc(/C=c2\sc3nnc(-c4ccccc4Cl)n3c2=O)cc1`?
CHT block: inactive; MEKK2wt PB1 HTS: 44[inhibitor]; CHT allo act: inactive; SUMO Mot1 rescue: inactive; MEKK2 mut-MEK5: inactive; MEKK3 PB1 HTS: inactive; MEKK2wt confirm: inactive; MEKK2mut-MEK5: inactive; MEKK3-MEK5 inh: inactive

Results for Cc1ccc(NC(=O)COc2ccccc2)cc1Cl ?
CHT block: inactive; MEKK2wt PB1 HTS: inactive; CHT allo act: inactive; SUMO Mot1 rescue: inactive; MEKK2 mut-MEK5: inactive; MEKK3 PB1 HTS: inactive

Results for COc1ccc(/C(C)=N/NC(=O)c2cc(-c3cccnc3)nc3ccccc23)cc1 ?
CHT block: inactive; MEKK2wt PB1 HTS: inactive; CHT allo act: inactive; SUMO Mot1 rescue: inactive; MEKK2 mut-MEK5: inactive; MEKK3 PB1 HTS: 147; MEKK2wt confirm: inactive; MEKK2mut-MEK5: inactive; MEKK3-MEK5 inh: inactive

How did C=CCNC(=O)COC(=O)c1c2c(nc3ccccc13)CCC2 do in these assays?
CHT block: inactive; MEKK2wt PB1 HTS: inactive; CHT allo act: inactive; SUMO Mot1 rescue: inactive; MEKK2 mut-MEK5: inactive; MEKK3 PB1 HTS: inactive

Results for Cc1ccc(NS(=O)(=O)c2ccc(OCC(=O)NCC3CCCO3)cc2)cc1 (centres undefined) ?
CHT block: inactive; MEKK2wt PB1 HTS: inactive; CHT allo act: inactive; SUMO Mot1 rescue: inactive; MEKK2 mut-MEK5: inactive; MEKK3 PB1 HTS: inactive

Results for Cc1ccc(S(=O)(=O)N(C)C)cc1-n1c(SCC(=O)Nc2ccc(F)c(F)c2F)nc2ccccc2c1=O ?
CHT block: inactive; MEKK2wt PB1 HTS: inactive; CHT allo act: inactive; SUMO Mot1 rescue: inactive; MEKK2 mut-MEK5: inactive; MEKK3 PB1 HTS: 148; MEKK2wt confirm: inactive; MEKK2mut-MEK5: inactive; MEKK3-MEK5 inh: inactive

What do the screens show for `O=C(O)CNS(=O)(=O)c1ccc(-c2ccccc2)cc1`?
MEKK2wt PB1 HTS: inactive; MEKK2 mut-MEK5: inactive; MEKK3 PB1 HTS: inactive

Results for CCCCCCCCNC(=O)c1ccc(C)cc1 ?
CHT block: inactive; MEKK2wt PB1 HTS: inactive; CHT allo act: inactive; SUMO Mot1 rescue: inactive; MEKK2 mut-MEK5: inactive; MEKK3 PB1 HTS: inactive

How did Cc1ccccc1-c1nn(-c2ccc(F)cc2F)cc1CNCCN(C)C do in these assays?
CHT block: inactive; MEKK2wt PB1 HTS: 150.0; CHT allo act: inactive; SUMO Mot1 rescue: inactive; MEKK2 mut-MEK5: inactive; MEKK3 PB1 HTS: inactive; MEKK2wt confirm: inactive; MEKK2mut-MEK5: inactive; MEKK3-MEK5 inh: inactive

What do the screens show for `CCN(CC)c1ccc(C=Nc2ccc(N(C)C)cc2)c(O)c1`?
CHT block: inactive; MEKK2wt PB1 HTS: -21.0; CHT allo act: inactive; SUMO Mot1 rescue: inactive; MEKK2 mut-MEK5: 79.0; MEKK3 PB1 HTS: inactive; MEKK2wt confirm: inactive; MEKK2mut-MEK5: inactive; MEKK3-MEK5 inh: inactive

What do the screens show for `O=c1c2[nH]c3ccccc3c2ncn1CCC1=CCCCC1`?
CHT block: inactive; MEKK2wt PB1 HTS: inactive; CHT allo act: inactive; SUMO Mot1 rescue: inactive; MEKK2 mut-MEK5: inactive; MEKK3 PB1 HTS: inactive

What do the screens show for `CC1(C)CC(=O)C2=C(C1)N1C(=C(C#N)C2c2ccc(Cl)cc2)N=C(N)c2ccccc21` (centres undefined)?
CHT block: inactive; MEKK2wt PB1 HTS: 2.0[inhibitor]; CHT allo act: inactive; SUMO Mot1 rescue: inactive; MEKK2 mut-MEK5: inactive; MEKK3 PB1 HTS: 1.0[inhibitor]; MEKK2wt confirm: inactive; MEKK2mut-MEK5: inactive; MEKK3-MEK5 inh: inactive

How did Cc1ccc2[nH]c(=O)c(COC(=O)c3cccs3)cc2c1 do in these assays?
CHT block: inactive; MEKK2wt PB1 HTS: inactive; CHT allo act: inactive; SUMO Mot1 rescue: inactive; MEKK2 mut-MEK5: inactive; MEKK3 PB1 HTS: inactive

Results for Cn1cccc1CC(=O)NNC(=O)Nc1ccc(F)cc1 ?
CHT block: inactive; MEKK2wt PB1 HTS: inactive; CHT allo act: inactive; SUMO Mot1 rescue: inactive; MEKK2 mut-MEK5: inactive; MEKK3 PB1 HTS: 147; MEKK2wt confirm: inactive; MEKK2mut-MEK5: inactive; MEKK3-MEK5 inh: inactive

How did O=C(CCNC(=O)OCc1ccccc1)NC1CCCCCC1 do in these assays?
CHT block: inactive; MEKK2wt PB1 HTS: inactive; CHT allo act: inactive; SUMO Mot1 rescue: inactive; MEKK2 mut-MEK5: inactive; MEKK3 PB1 HTS: inactive

How did CN(C)CCCNc1nc2sc3c(c2c(=O)n1CCc1ccccc1)CCCCC3 do in these assays?
CHT block: inactive; MEKK2wt PB1 HTS: 183; CHT allo act: inactive; SUMO Mot1 rescue: inactive; MEKK2 mut-MEK5: inactive; MEKK3 PB1 HTS: inactive; MEKK2wt confirm: inactive; MEKK2mut-MEK5: inactive; MEKK3-MEK5 inh: inactive

What do the screens show for `CCN(CC)S(=O)(=O)c1ccc(OC)c(NC(=O)C(C)Oc2ccc3c(C)cc(=O)oc3c2)c1` (centres undefined)?
CHT block: inactive; MEKK2wt PB1 HTS: inactive; CHT allo act: inactive; SUMO Mot1 rescue: inactive; MEKK2 mut-MEK5: inactive; MEKK3 PB1 HTS: 145; MEKK2wt confirm: inactive; MEKK2mut-MEK5: inactive; MEKK3-MEK5 inh: inactive

How did CC1CCCCC1NC(=O)c1cccc(S(=O)(=O)N2CCN(Cc3ccccc3)CC2)c1 (centres undefined) do in these assays?
CHT block: inactive; CHT allo act: inactive; SUMO Mot1 rescue: inactive

What do the screens show for `COc1ccc(C2/C=C\CN(C(=O)C3CCCC3)[C@H](Cc3ccccc3)C(=O)N2Cc2ccc(F)cc2)cc1` (some centres undefined)?
CHT block: inactive; MEKK2wt PB1 HTS: 151; CHT allo act: inactive; SUMO Mot1 rescue: inactive; MEKK2 mut-MEK5: inactive; MEKK3 PB1 HTS: 133; MEKK2wt confirm: inactive; MEKK2mut-MEK5: inactive; MEKK3-MEK5 inh: inactive

How did C[C@H]1C=CC(=O)O[C@H]1c1ccccc1 do in these assays?
CHT block: inactive; MEKK2wt PB1 HTS: inactive; CHT allo act: inactive; SUMO Mot1 rescue: inactive; MEKK2 mut-MEK5: inactive; MEKK3 PB1 HTS: 122; MEKK2wt confirm: inactive; MEKK2mut-MEK5: inactive; MEKK3-MEK5 inh: inactive

Assay outcomes from PubChem.
